Inhibition data for 18 molecules are collected here from ChEMBL document CHEMBL4296182, “CO-ADD screening of NIH NCI Diversity Set V”.

Molecules are shown by their SMILES. For part of these data: Entries with a potency or affinity are not part of this list.

The test system of one experiment is Staphylococcus aureus. Description: Antibacterial activity against Staphylococcus aureus MRSA ATCC 43300 (CO-ADD:GP_020); MIC in CAMBH media using NBS plates, by Resazurin F(560/590). The format is functional. Particulars: Concentration 20 uM, ASSAY_TEST Inhibition of Bacterial Growth, detection method Resazurin, Fluorescence (ex560/em590), MEDIA CAMHB, plate type 384well, CORNING #3640, time 18 hr.

The subject of the next experiment is Acinetobacter baumannii. Description: Antibacterial activity against Acinetobacter baumannii ATCC 19606 (CO-ADD:GN_034); MIC in CAMBH media using NBS plates, by Resazurin F(560/590). The format is functional. The following applies: Concentration 20 uM, ASSAY_TEST Inhibition of Bacterial Growth, detection method Resazurin, Fluorescence (ex560/em590), MEDIA CAMHB, plate type 384well, CORNING #3640, time 18 hr.

The test system of a further experiment is Escherichia coli. Description: Antibacterial activity against Escherichia coli ATCC 25922 (CO-ADD:GN_001); MIC in CAMBH media using NBS plates, by Resazurin F(560/590). It counts as functional. Particulars: Concentration 20 uM, ASSAY_TEST Inhibition of Bacterial Growth, detection method Resazurin, Fluorescence (ex560/em590), MEDIA CAMHB, plate type 384well, CORNING #3640, time 18 hr.

A further experiment concerns Klebsiella pneumoniae. The following applies: Concentration 20 uM; ASSAY_TEST Inhibition of Bacterial Growth; detection method Absorption (OD600); MEDIA CAMHB; plate type 384well; NBS; CORNING #3640; time 18 hr.
In a further experiment the test system is Candida albicans. Particulars: 20 µM.
In the next experiment the test system is Cryptococcus neoformans. Particulars: Concentration 20 uM; ASSAY_TEST Inhibition of Fungal Growth; detection method Resazurin; Absorption (OD600-OD570); plate type 384well; NBS; CORNING #3640.

As to `Clc1ccc(-c2c(C3=NCCCN3)nnn2-c2ccc(Cl)cc2)cc1`, the Inhibition with Staphylococcus aureus is 10.56%; in the experiment with Acinetobacter baumannii it was -3.66%; in the experiment with Escherichia coli, 11.37%; with Klebsiella pneumoniae, 18%; in the experiment on Candida albicans it was 1.4%; in the experiment on Cryptococcus neoformans, -5.35%.
As to `CCOC(=O)Nc1cc2c(c(N)n1)N=C(c1ccccc1)CN2`, the Inhibition in the experiment with Staphylococcus aureus was 13.64%; in the experiment with Acinetobacter baumannii it was 2.33%; in the experiment with Escherichia coli, 8.87%; in the experiment with Klebsiella pneumoniae, 5.47%; in the experiment on Candida albicans, 5.55%; in the experiment on Cryptococcus neoformans, -8.89%.
`c1ccc(-c2nc(-c3nccc4ccccc34)oc2-c2ccccc2)cc1`: the Inhibition in the experiment with Staphylococcus aureus was -13.7%; with Acinetobacter baumannii it was -4.32%; in the experiment on Escherichia coli it was -16.8%; in the experiment on Klebsiella pneumoniae, -4.05%; in the experiment on Candida albicans it was 15.1%; in the experiment on Cryptococcus neoformans, 12.09%.
For the molecule `CC1(C)N=C(N)N=C(N)N1c1cccc(CN)c1.CCS(=O)(=O)O`, the Inhibition with Staphylococcus aureus was 8.6%; in the experiment on Acinetobacter baumannii it was -6.92%; with Escherichia coli, 11.68%; in the experiment on Klebsiella pneumoniae it was 13.8%; with Candida albicans, 2.57%; in the experiment with Cryptococcus neoformans, -7.41%.
As to `[O-][n+]1nc2ccccc2c2ccccc21`, the Inhibition in the experiment with Staphylococcus aureus is 3.86%; in the experiment on Acinetobacter baumannii, -1.94%; in the experiment with Escherichia coli it was -9.04%; in the experiment with Klebsiella pneumoniae, 13.55%; in the experiment on Candida albicans, 6.35%; in the experiment on Cryptococcus neoformans, 8.25%.
As for `COc1cc(C(=O)OC(C)CN2CCOCC2)cc(OC)c1OC` (stereo not drawn), the Inhibition was 13.82% in the experiment with Staphylococcus aureus; 10.27% in the experiment with Acinetobacter baumannii; 6.24% in the experiment on Escherichia coli; 16.73% with Klebsiella pneumoniae; -2.91% in the experiment on Candida albicans; -0.56% with Cryptococcus neoformans.
For the molecule `CNC(=O)c1nn(C)c(=O)[nH]c1=O`, the Inhibition with Staphylococcus aureus was 3.46%; with Acinetobacter baumannii it was -10.49%; in the experiment on Escherichia coli, 19.05%; in the experiment on Klebsiella pneumoniae it was 15.09%; in the experiment on Candida albicans, 4.6%; in the experiment on Cryptococcus neoformans, -7.3%.
As for `O=C(/C=C/c1ccccc1Cl)c1ccc(O)cc1`, the Inhibition is 3.85% in the experiment with Staphylococcus aureus; 0.76% in the experiment on Acinetobacter baumannii; -16.06% with Escherichia coli; 19.85% with Klebsiella pneumoniae; 14.7% in the experiment with Candida albicans; 8.89% in the experiment on Cryptococcus neoformans.
In the case of `CCOc1ccc(/C=C2\CCc3ccccc3C2=O)cc1`, the Inhibition is -3.91% with Staphylococcus aureus; -2.84% in the experiment on Acinetobacter baumannii; -2.65% with Escherichia coli; 4.93% in the experiment on Klebsiella pneumoniae; 5.43% in the experiment on Candida albicans; -7.99% in the experiment with Cryptococcus neoformans.
For `Cc1cc(NC(=O)c2ccccc2)nc(C)n1`, the Inhibition was 8.84% with Staphylococcus aureus; -8.03% with Acinetobacter baumannii; 12.79% in the experiment on Escherichia coli; 3.38% in the experiment on Klebsiella pneumoniae; 0.88% in the experiment with Candida albicans; -15.88% in the experiment with Cryptococcus neoformans.
As to `c1ccc2[nH]c(-c3ccncc3)nc2c1`, the Inhibition was 11.19% in the experiment with Staphylococcus aureus; -5.55% with Acinetobacter baumannii; 7.11% in the experiment on Escherichia coli; 18.73% with Klebsiella pneumoniae; -0.07% with Candida albicans; -8.67% in the experiment on Cryptococcus neoformans.
As for `Cc1c(COC(=O)NC(C)C)c(COC(=O)NC(C)C)c2n1CS(=O)(=O)C2`, the Inhibition was 22.95% with Staphylococcus aureus; -7.7% in the experiment on Acinetobacter baumannii; 11.68% in the experiment on Escherichia coli; 15.71% in the experiment on Klebsiella pneumoniae; 3.64% in the experiment on Candida albicans; -8.35% with Cryptococcus neoformans.
Turning to `Nc1ccccc1SC1CC(=O)N(c2ccc(Cl)c(Cl)c2)C1=O` (stereo not drawn), the Inhibition in the experiment on Staphylococcus aureus is 1.48%; with Acinetobacter baumannii, 12.22%; in the experiment with Escherichia coli, 0.8%; in the experiment on Klebsiella pneumoniae, 8.81%; with Candida albicans, 8.62%; with Cryptococcus neoformans, -1.72%.
Consider `Nc1ccc(/C=C/c2ccc3ncccc3c2)cc1`, for which the Inhibition in the experiment with Staphylococcus aureus is -2.75%; in the experiment with Acinetobacter baumannii it was -9.02%; in the experiment with Escherichia coli, 3.29%; in the experiment on Klebsiella pneumoniae, 1.77%; with Candida albicans it was 2.51%; with Cryptococcus neoformans it was -10.25%.
`c1ccc2c(c1)[nH]c1c3ccccc3sc21`: the Inhibition in the experiment with Staphylococcus aureus is 12.39%; with Acinetobacter baumannii, -1.18%; with Escherichia coli, 0.28%; with Klebsiella pneumoniae, 11.83%; with Candida albicans, 5.08%; in the experiment on Cryptococcus neoformans, -2.59%.
`O=C(O)c1ccccc1-c1ccccc1C(=O)Nc1ccc2c(c1)nc(O)c1ccccc12`: the Inhibition with Staphylococcus aureus was 7.3%; in the experiment with Acinetobacter baumannii, -9.28%; with Escherichia coli, 10.96%; in the experiment with Klebsiella pneumoniae it was 7.34%; in the experiment on Candida albicans, 7.22%; in the experiment on Cryptococcus neoformans, -6.01%.
On to `Cc1ccc(C)c(C(=O)CCC(=O)O)c1`, for which the Inhibition is 9.56% in the experiment on Staphylococcus aureus; 8.73% with Acinetobacter baumannii; 0.68% in the experiment with Escherichia coli; 19.18% in the experiment on Klebsiella pneumoniae; 8% in the experiment with Candida albicans; -5.46% with Cryptococcus neoformans.
On to `CCCCCCCC1(C)NC(=O)NC1=O` (stereo not drawn), for which the Inhibition in the experiment on Staphylococcus aureus is 7.54%; in the experiment with Acinetobacter baumannii, 3.29%; in the experiment with Escherichia coli, 6.05%; in the experiment with Klebsiella pneumoniae it was 5.77%; with Candida albicans it was 0.59%; in the experiment with Cryptococcus neoformans, -12.36%.
